Consider 57 molecules from PubChem BioAssay AID1446 (The Scripps Research Institute Molecular Screening Center, 2008).

Values joined by “and” are separate entries in the source; they are usually repeats but may differ in a detail not shown here. Identical values can stand only once. The whole screen tested about 220,000 compounds, of which about 2,400 (1.1%) were called active.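 The calls were made as follows: active = inhibition above the campaign mean plus 3 SD over all tested compounds (cut at about 24% in these data); inactive = the rest.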 The list comes from a sample in which actives are over-represented; it also holds similar structures and randomly drawn compounds.

A short description of this test: reduced viability of JAK2V617F-dependent Ba/F3 cells, primary screen, JAK2V617F inhibitor project, cell-based, Ba/F3 EpoR-JAK2V617F, luminescence (AID 1446).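 Also: cytokine-independent growth of Ba/F3 cells driven by EpoR plus mutant JAK2; 0% = DMSO-treated cells and 100% = JAK inhibitor I control.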 As to conditions: ATP luminescence, at 5.6 µM, hits give high values.
Regarding `COc1cc(OC)c(OC)cc1/C=N/Nc1ncnc2c1[nH]c1ccc(C)cc12`, the inhibition was -4.25% (inactive).
The figure for `O=C(NC1CCCCC1)c1cc(C2CC2)on1` is -4.7% (inactive); for `CCCOc1ccccc1C1CC(=O)Nc2cc3c(cc21)OCO3` (configuration not stated) it is 74.4% (active); for `Cc1ccc(O)c(CCc2ccccc2)n1` it is -4.38% (inactive).
For `COc1ccccc1Nc1nc(N)nc(CSC(=S)N2CCOCC2)n1` the value was 0.7% (inactive); for `O=C1CCCN1CCCNc1ncnc2c1[nH]c1ccccc12`, -3.47% (inactive).
`Cc1ccc(-c2cc(C(F)(F)F)n3ncc(C(=O)N4CCCCC4c4cccnc4)c3n2)cc1` (configuration not stated): the inhibition is -1.34% (inactive).
On to `COC(=O)c1ccc(Cc2ccccc2)o1`, for which the inhibition is -0.12% (inactive).
As to `COc1ccc(F)cc1S(=O)(=O)Nc1ccc2c(c1)OCO2`, the inhibition is 0.08% (inactive).
With `COc1ccc(C2CC(=O)Nc3cc(C)c(C)cc32)c(OC)c1OC` (configuration not stated), the inhibition is 0.14% (inactive).
For `Cc1noc(C)c1C(=O)OCC(=O)/C=C1\N(C)c2ccccc2C1(C)C` the value was 1.84% (inactive).
In the case of `Cc1cc(N/N=C\c2ccc(Br)cc2)nc(-n2nc(C)cc2C)n1`, the inhibition was -1.35% (inactive).
For the molecule `O=C(NNc1ccccn1)c1ccc(Cl)nc1`, the inhibition was -0.88% (inactive).
With `Clc1ccc(C[n+]2cc(-c3ccccc3)n3c2CCC3)cc1`, the inhibition is 70.5% (active).
Consider `COc1ccc(C2=NOC(C(=O)NCc3ccco3)C2)cc1OC` (configuration not stated), for which the inhibition was 56.5% (active).
Turning to `Cc1ccc(NC(=O)CN(C)CC(=O)Nc2cccc(F)c2)cc1[N+](=O)[O-]`, the inhibition is 32.7% (active).
`COC(=O)c1cc2c(ccn2C)n1C`: the inhibition was -1.58% (inactive).
For the molecule `O=C(CC(c1ccccc1)c1cc(Cl)ccc1O)NCCN1CCOCC1` (configuration not stated), the inhibition was -3.6% (inactive).
On to `CCN(CC)S(=O)(=O)c1ccc(N(C)Cc2cccc(OC)c2OC)nc1`, for which the inhibition is 1.34% (inactive).
Turning to `C=CC[n+]1c(-c2ccc(C)cc2)csc1NNC(=O)Nc1ccccc1`, the inhibition was 37.6% (active).
For `Cc1ccc(OCC(=O)N/N=C\c2ccco2)c(C)c1` the value was -7.98% (inactive); for `O=C(Nc1ccccc1Cl)/C(Cl)=C(\Cl)S(=O)c1ccccc1` (configuration not stated), 102% (active); for `COc1ccc(Nc2nc(-c3ccccc3)cs2)cc1`, 1.67% (inactive).
For `Cn1cc(/C=C/c2nc3ccccc3c(=O)n2-c2cccc([N+](=O)[O-])c2)c2ccccc21` the value was 0.27% (inactive); for `CCOC(=O)c1ccc(N=C2SC(C(=O)NC)CC(=O)N2CCc2ccccc2)cc1` (configuration not stated), 1.63% (inactive).
Regarding `COc1ccc2nc(Nc3nc(-c4cc5ccccc5oc4=O)cs3)sc2c1`, the inhibition was -2.4% (inactive).
As for `CC(=O)c1sc(NC(=O)c2cccc3ccccc23)nc1C`, the inhibition is -0.63% (inactive).
`c1ccc(-c2ccc3c(c2)NC(C2Nc4cc(-c5ccccc5)ccc4O2)O3)cc1` (configuration not stated): the inhibition was -3.19% (inactive).
As for `Cn1c(=O)c2c(nc(NCCc3ccccc3)n2Cc2ccccc2)n(C)c1=O`, the inhibition was 1.54% (inactive).
In the case of `COCCOC(=O)C1=C(C)NC(=O)CC1c1cc2c(cc1Br)OCO2` (configuration not stated), the inhibition was 1.76% (inactive).
In the case of `Cc1ccc(Cl)cc1N1CCN(C(=O)c2cccc3c(=O)c(C)c(-c4ccccc4)oc23)CC1`, the inhibition was -6.79% (inactive).
For the molecule `CCOc1cc(/C=C2/C(=N)N3OC(C)=CC3=NC2=O)ccc1OC`, the inhibition was 1.56% (inactive).
The figure for `COc1ccccc1Nc1nc(N)nc(CN(C)C2CCCCC2)n1` is -3.54% (inactive).
For the molecule `CCC(=O)Nc1ccc2c(c1)nc(CCN1CCN(C)CC1)n2C`, the inhibition was 0.28% (inactive).
Take `CCN1/C(=C/c2ccc3ccc(C)cc3[n+]2CC)Sc2ccccc21`: the inhibition was 100% (active).
Regarding `CC(=O)Nc1ccc(Nc2c3ccccc3nc3ccccc23)cc1`, the inhibition is 102% (active).
For the molecule `Cc1nc2c(ncn2-c2ccccc2)c(=O)n1NC(=O)CN1CCCC1`, the inhibition is -1.07% (inactive).
In the case of `Cc1ccc(CN(C)CC(=O)Nc2cccc([N+](=O)[O-])c2)o1`, the inhibition was -2.99% (inactive).
Consider `CC#CC[N+](C)(C)CCCCCC`, for which the inhibition was 35.9% (active).
On to `Cc1nc(N2CCC(C)CC2)c2c(C)c(C(=O)Nc3cc(F)ccc3C)sc2n1`, for which the inhibition is 2.17% (inactive).
For `C#CCOCCOCCOCCNc1nc(N2CCN(C(=O)[C@H](C(C)C)n3cc(CCO)nn3)CC2)nc(N2CCN(C(=O)[C@H]([C@@H](C)CC)n3cc(CCCN=C(N)N)nn3)CC2)n1`, the inhibition is 1.82% (inactive).
The figure for `COc1cc(/C=C2/C(=O)ON=C2C)ccc1OCc1cccc(F)c1` is 67.1% (active).
The figure for `Cc1cccc(NC(=O)c2ccc([N+](=O)[O-])o2)c1` is 38.7% (active); for `COc1cc(C=O)ccc1Oc1nnnn1-c1ccccc1` it is 1.87% (inactive).
As to `Cc1nnc(N/N=C/c2ccccn2)[nH]c1=O`, the inhibition is -4.34% (inactive).
For the molecule `CCCCC1S/C(=N/N=C/c2cccs2)NC1=O` (configuration not stated), the inhibition is 1.12% (inactive).
In the case of `Cc1ccc(N(C(=O)Cc2cccs2)C2C=CS(=O)(=O)C2)cc1Cl` (configuration not stated), the inhibition is 3.93% (inactive).
With `Cc1ccc(CNC(=O)CCNC(=O)Cn2ccc3ccccc3c2=O)cc1`, the inhibition was 0.07% (inactive).
`Cc1cc(C(=O)CCl)c(C)n1CC1COc2ccccc2O1` (configuration not stated): the inhibition is 2.03% (inactive).
For `COc1ccc(-n2nnnc2-c2nc3ccccc3s2)cc1`, the inhibition is -2.25% (inactive).
With `CCN(CC)C(=O)Oc1ccc(Br)cc1C(=O)Nc1ccc(F)c(Cl)c1`, the inhibition is -0.45% (inactive).
As to `Cc1ccc(C(=O)C[n+]2cc(-c3ccccc3)n3c2CCCCC3)cc1`, the inhibition is 69.4% (active) and 87.4% (active).
For `CN(Cc1ccccc1)Cc1ccccc1F` the value was 3.28% (inactive); for `CCc1ccc(CN(C)Cc2nc(Cc3ccccc3)no2)nc1`, 1.45% (inactive); for `CCN(CC)c1ccc(/C=N/Nc2nc(C)cc(C)n2)c(O)c1`, 2.26% (inactive).
The figure for `CCOC(=O)N1CCN(S(=O)(=O)c2ccc(C(=O)Nc3ccc(F)cc3F)cc2)CC1` is 54.4% (active); for `CC1CCCCN1S(=O)(=O)c1ccc(S(=O)(=O)N(CC(=O)Nc2ccccc2)Cc2cccs2)cc1` (configuration not stated) it is -2.37% (inactive).
